Most compounds without a hit are left out; they make up all but 9.5% or so of the library.
NS1 inh: qHTS Assay for Inhibitors of Influenza NS1 Protein Function; Potency, µM (doses to about 46.1 µM), for the others: top-dose activity, positive = more growth; hit rate 0.4% among 270,000; AID 2326, 2010; calls by dose curve; also: actives are rising curves; nearly all actives have a fitted effect of over 50% in size
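Recovery from NS1-induced slow growth read by OD600 in budding yeast switched to galactose assay medium (pH 6.0, -URA) at 1:100 dilution. Compound 23 nl per well; the matching strain lacking NS1 serves as control.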
Pf growth 48h: Primary qHTS for delayed death inhibitors of the malarial parasite plastid, 48 hour incubation; P. falciparum luciferase growth in erythrocytes, 48 h; Potency, µM (top dose mostly 28.7 µM), for inactives: top-dose activity change, negative = inhibition, most hits filed as inhibitors; hit rate 5.9% among 310,000; also: % is scaled to controls: 0 for no effect and ±100 for the full control effect
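Firefly luciferase activity from engineered P. falciparum reports growth; inhibitors lower the luminescent signal. Cultures contained 2% hematocrit erythrocytes at 0.1% final parasitemia.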
Pf growth 96h: Primary qHTS for delayed death inhibitors of the malarial parasite plastid, 96 hour incubation | P. falciparum luciferase reporter growth, 96 h | Potency, µM (doses to about 28.7 µM), for the others: at the top dose activity change, negative = inhibition, hits mostly inhibitors | hit rate 6.9% among 320,000; also: % is scaled to controls: 0 for no effect and ±100 for the full control effect
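Erythrocytes infected with luciferase-expressing P. falciparum were dispensed at 2% hematocrit and 0.05% parasitemia (final), then incubated with compounds 96 hours at 37 C in 5% CO2. Luminescence after detection reagent addition reported growth.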
SARS PLpro yeast: qHTS of Yeast-based Assay for SARS-CoV PLP; Potency, µM (top dose mostly 32.9 µM), inactives show at the highest dose activity, positive = growth rescue, actives largely listed as activators; hit rate 0.19% among 330,000; AID 485353, 2010; S. cerevisiae expressing SARS-CoV PLpro, growth rescue; calls by dose curve; also: 0% is about no effect; nearly all actives have a fitted effect of over 55% in size
RE007 growth inh: qHTS Assay for Inhibitors of the HIV-1 protein Vpr. hit rate 0.21% among 360,000. AID 651644, 2012. Potency, µM (highest dose often 92.2 µM), without a hit: top-dose activity change, negative = less growth, hits mostly inhibitors. S. pombe RE007 Vpr strain, BacTiter-Glo ATP luminescence, 24 h; active = well fitted falling curve with a large enough effect; inconclusive = small, poorly fitted or top-dose-only effect; inactive = no such curve, though single readings can be large or run the other way; also: % is scaled to controls: 0 for no effect and ±100 for the full control effect; nearly all actives have a fitted effect of over 50% in size
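Fission yeast RE007 carrying one integrated HIV-1 vpr copy, seeded at OD 0.01 in PMG+AL medium with 23 nL pinned compound. Grown 24 h at 30 degrees; viability read by BacTiter-Glo luminescence after 5 min.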
Active calls of the source: *; u = inconclusive; x = no result shown; [ ] = remark or other dose. Unless noted, calls follow the shape of the dose curve; as a rule, active = well fitted inhibition curve with a large enough effect; inconclusive = small, poorly fitted or top-dose-only effect, or another doubt; inactive = no such curve, though single readings can be large or run the other way. Potency is read from the fitted curve at half-maximal effect.

SMILES	NS1 inh	Pf growth 48h	Pf growth 96h	SARS PLpro yeast	RE007 growth inh
COc1cc(/C=N/NC(=O)NC23CC4CC(CC(C4)C2)C3)ccc1OCC(N)=O	0%	9.3µM*	5.9µM*	0%	6%
O=C(NCCN1CCCC1=O)C1CCC(=O)N(CCc2cccc(F)c2)C1 (configuration not stated)	3%	24%	13µM*	0%	7%
C[C@@H]1CN([C@H](C)CO)C(=O)c2c(c3ccccc3n2C)-c2ccccc2CO[C@@H]1CN(C)S(=O)(=O)c1cccs1	x	x	x	x	0%
Nc1nc(SCC(=O)NCC2CCCO2)[nH]c(=O)c1NC(=O)c1ccc(F)c(F)c1 (configuration not stated)	9%	1%	17µM*	-1%	-16%
CCOC(=O)C(C)Oc1ccc(NC(=O)C(Cl)Cl)cc1 (configuration not stated)	6%	10%	12%	-1%	12%
CC(C)C(C(=O)NC1CCCC1)N(CC1CCCO1)C(=O)CNS(=O)(=O)c1ccccc1 (configuration not stated)	8%	-17%	4%	0%	-12%
O=C(O)c1ccc(COc2ccc3ccccc3c2/C=C2/NC(=O)N(c3ccccc3)C2=O)cc1	u	5.9µM*	u	-39%	-1%
Cn1c(=O)c2c(nc3n2CC(COc2ccccc2)O3)n(C)c1=O (configuration not stated)	5%	0%	9.3µM*	-1%	1%
CC1Cc2ccccc2N1Cc1cc(=O)c(OCC(=O)Nc2ccccc2)co1 (configuration not stated)	x	9.3µM*	10µM*	-4%	-2%
Cc1cccn2c(=O)c3cc(C#N)c(=NC(=O)c4cccs4)n(CC(C)C)c3nc12	2%	58%	3%	1%	2%
CC1CCCN(c2nc3nonc3nc2N2CCCC(C)C2)C1 (configuration not stated)	-2%	10µM*	-8%	-25%	-10%
CNC1=C(N(C(C)=O)c2ccc(Br)cc2)C(=O)c2ccccc2C1=O	-39%	0.042µM*	0.029µM*	-13%	u
CC1(c2ccccc2)NC(=O)N(CC(=O)N2CCN(S(=O)(=O)c3cccc(C(F)(F)F)c3)CC2)C1=O (configuration not stated)	x	x	x	x	9%
CCOC(=O)C1(Cc2cccc(F)c2)CCN(C(=O)c2ccoc2C)CC1	-2%	10µM*	-25%	-1%	6%
C[C@]12CC[C@@H]3c4ccc(O)cc4CC[C@H]3[C@@H]1CC[C@@H]2O	-23%	-22%	u	-17%	8%
Cc1cc(NC(=O)c2cc(-c3ccco3)on2)nn1Cc1ccc(Cl)cc1	1%	6.6µM*	x	3%	5%
CCN1C/C(=C/c2ccc(OC)c(O)c2)C(=O)/C(=C/c2ccc(OC)c(O)c2)C1	x	2.6µM*	1.7µM*	-3%	12%
COc1cccc(NC(=S)NCCC(c2ccccc2)c2ccccc2)c1	11%	u	u	27%	22%
Cc1cc(C)c(C)c(S(=O)(=O)NCc2ccc(C(=O)N3CCCCC3)cc2)c1C	-20%	1µM*	0.41µM*	-38%	2%
C=CCn1c(CSc2nc3ccccc3s2)nnc1SCC(=O)NCc1cccnc1	-8%	u	28%	13%	-10%
CCc1nnc(NC(=O)CCC(=O)N2CCC(Cc3ccccc3)CC2)s1	-6%	-30%	10µM*	1%	-6%
O=C(Cn1nnc2ccccc2c1=O)Nc1ccc2c(c1)CCC2	7%	24%	u	1%	9%
COc1ccc(N2CCN(C(=O)c3c(C)nn(-c4ccccc4)c3C)CC2)cc1	-15%	-13%	-2%	7%	10%
CCS(=O)(=O)CCSC1OC(COC(C)=O)C(OC(C)=O)C(OC(C)=O)C1OC(C)=O (configuration not stated)	3%	5%	11%	-1%	-20%
COC(=O)c1ccc(COc2ccccc2/C=N/Nc2cccc(C(=O)O)c2)cc1	x	8%	36%	-1%	-9%
SMILES	NS1 inh	Pf growth 48h	Pf growth 96h	SARS PLpro yeast	RE007 growth inh
O=C(c1ccc(OCCN2CCCCC2)cc1)c1c(-c2ccc(O)cc2)sc2cc(O)ccc12	u	2.6µM*	2.3µM*	-3%	-19%[18.4 µM]
O=C(O)C1OC2OC3(CCCCC3)OC2C2OC3(CCCCC3)OC12 (configuration not stated)	3%	13%	1.5µM*	-16%	1%
C=Cc1ccc(S(=O)(=O)O)cc1	x	-9%	1%	x	x
COc1ccccc1N1CCN(C(=O)c2ccc(N3CCCCS3(=O)=O)cc2)CC1	-15%	-3%	4%	10%	3%
CCNC(=S)NNC(=O)c1cc(-c2cccc(OC)c2)nc2ccccc12	7%	-5%	-27%	0%	-8%
Cc1sc2ncnc(N3CCC(C(=O)NNC(=O)COc4ccccc4Cl)CC3)c2c1C	x	12µM*	u	-13%	34%
COc1ccc(NC(=S)N2CCC(NC(=O)C3CCCCC3)CC2)cc1	10%	-1%	-3%	-2%	-3%
O=S(=O)(c1cccc(Cn2nnc(-c3ccccc3)n2)c1)N1CCOCC1	x	x	x	-2%	-16%
CC(OC(=O)C1CCN(c2ccc(C(F)(F)F)cn2)CC1)C(=O)Nc1cccc([N+](=O)[O-])c1 (configuration not stated)	x	12µM*	u	-5%	-12%
COc1ccc(-c2ccc3c(c2)S(=O)(=O)c2cccc(C(=O)NC[C@@H]4CCCO4)c2C3=O)cc1OC	x	13µM*	u	-3%	8%
Cc1ccc(NC(=O)c2cc(S(=O)(=O)N3CCCCC3)ccc2N2CCOCC2)cc1F	3%	12µM*	x	29%	1%
COc1cccc(-n2c(SCC(=O)O)nnc2-c2cccnc2)c1	4%	16%	u	1%	-2%
CCc1ccc(C)c(OC(=O)c2cncc(Br)c2)c1	8%	41%	3%	2%	-4%
C=C(C)CNC(=S)N/N=C/C1=CCC2CC1C2(C)C (configuration not stated)	-1%	u	u	4%	-4%
O=C(Nc1cc(Cl)ccc1O)C1CC(c2ccccc2Cl)=NO1 (configuration not stated)	-32%	-11%	119%	-13%	20%
Cn1c(-c2ccccc2)cnc1NCc1ccccc1	1%	12%	-5%	-1%	7%
Cc1nn(C)c(C)c1S(=O)(=O)N1CCCC(C(=O)N2CCN(c3ccc(Cl)cc3)CC2)C1 (configuration not stated)	-11%	4.7µM*	u	1%	-3%
CCOc1ccc2ccccc2c1/C=N/NC(=O)CNC(=O)c1ccccc1F	-38%	26%	-7%	-3%	-2%
CCn1c(=O)[nH]c2cc(C(=O)Nc3cc(C)cc(C)c3)ccc2c1=O	1%	4.7µM*	30%	-2%	-12%

Assay outcomes (PubChem BioAssay)
